Data published in the supplement of paper PMC11417369.
± gives the standard deviation of the averaged measurements. Over roughly 25,000 sequences, “ln(normalized median fluorescence intensity)” has its median near 10; the highest 2% begin near 12. What follows is part of a selection rich in the highest values, with near analogues and random picks from the rest.

System: PfAP2-G AP2 domain (GST-tagged)
Assay: gcPBM binding intensity (ln(normalized median fluorescence intensity)); higher = stronger DNA binding
Summary of the method: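 An Agilent 4 × 180k array carrying primer-extended double-stranded 36-bp intergenic genomic probes and negative controls received GST-tagged P. falciparum DNA-binding domains expressed in E. coli, about 25 μg on average, for 1 h. The binding buffer contained 1× PBS, 1% milk, 0.2 mg/ml BSA, 0.5% salmon testes DNA and 0.03% Triton X-100. Binding intensity is the top Masliner-normalised natural-log median intensity across replicate spots of either probe orientation, read after Alexa488 anti-GST antibody staining and a 488 nm scan.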

Sequence	gcPBM binding intensity (ln)
TAAAGTTATGCAATAACACACATATACAATACATAT [CACACA_site6698]	9.98 ± 0.057
ATGACGTAGTGGTGTACACACATGGTACCTTTATTC [CACACA_site1547]	11.6 ± 0.84
ATAATAAATTATTATGTACACACATAATAGTATATA [CACACA_site8538]	11.3 ± 0.88
TATATAAATAAATGTGTACACACATTAAAATCAAAC [CACACA_site8733]	11.6 ± 1.1
ATATATGACAAATGTAGTACAAATTATTGTATCATA [XGTACX_site3675]	11.4 ± 0.76
CAGTTATTTTAATGTGGTACACAATTTTAAAATTAT [XGTACX_site8571]	11.5 ± 0.93
CATATTAAGATGTGTACACATTTTTATTTTTTTTTT [CACACA_site4425]	11.6 ± 0.93
TACACAGACGGACACACACACACACTAGAAAAAAAA [CACACA_site4435]	11.7 ± 1.2
ACAAGTTAAAATATTACACACATATAAATATATATA [CACACA_site3132]	9.84 ± 0.099
TTTACACGTACGTGTACACACAAAAATATGTTTTTA [CACACA_site995]	11.6 ± 0.89
TTATGTATAAACACACGTACACACACTAAGTATATC [XGTACX_site3254]	11.5 ± 1
AACCACATGGTGTAATGTACATTACCTTAACAATAA [XGTACX_site3055]	10.7 ± 0.42
AAATGTATAATTTTTTAATACACTTATTTAAAATAA [CACACA_negctrl_site797]	10.1 ± 0.2
AAAAAAAAAAAAAAAAGTACAAATAAAAAAAAAATA [XGTACX_site4814]	11.4 ± 0.85
AAAAAAAAAACATACACACACACAAATATTTATATA [CACACA_site437]	9.85 ± 0.11
AAGGTATAATATATTTGTACATATACATTTTTGAAT [XGTACX_site6493]	10.9 ± 0.61
TTTTGTAATTTTGTATGTACACATTAAAGTAATATG [XGTACX_site2401]	11.5 ± 0.91
CGGCACATTCTATATACACACATATAAATATATACA [CACACA_site566]	9.97 ± 0.042
TTCAGTGTATACATATGTACATATATATATATATAT [XGTACX_site1621]	11.3 ± 0.56
ATATGTACAAATTATACACACATGTACAATTATATA [CACACA_site1253]	11.3 ± 0.79
CAAAAGTAAGCACGCACACACAACATGAAATAAACT [CACACA_site6223]	10.29 ± 0.078
TTATGATATATTTGTTGTACGCTTTTTTTATGAACT [XGTACX_site573]	11.8 ± 1.1
CACATATATACACATACACACACACCCATACACCCA [CACACA_site8505]	10.5 ± 0.39

Sequence	gcPBM binding intensity (ln)
ACACATACAACGTGGTGTACAAATAATTATAATCAA [XGTACX_site2287]	11.1 ± 0.4
ATATTAATATACATATGTACATATATATATATATAT [XGTACX_site7425]	11.2 ± 0.62
TATTTTTAAAATATAAGTAAAAAAATAATATAAACT [TGCATGCA_negctrl_site283]	10.1 ± 0.11
AAAAAAGAACGCATAGTGCATATCTAAAAGATTTTT	9.85 ± 0.014
AAATATTATGTACGCACACACATTTTTGATATATAA [CACACA_site7755]	11.5 ± 0.88
TTTTTTAAATTTTGAATTATAACTACATTAAAGAAA [GTGCAC_negctrl_site279]	9.8 ± 0.33
CAAAAATAAATATAAACACACAATAAATAAATAAAT [CACACA_site891]	9.74 ± 0.057
AAATTATTATATATATGTACGTATAATGTATTTTGT [XGTACX_site2903]	11.5 ± 1.1
TATTTTTTAAAAAAATGTCATAAAATTTCTTTTTTC [XGTACX_negctrl_site271]	9.9
AAAAATATATAATAAAGTACACATAAATGAATAAAT [XGTACX_site329]	11.5 ± 0.81
AAAAATAAATATATATGTACACATATGTATACAATA [XGTACX_site4692]	11.6 ± 0.97
TGCTGTATATTTTTCTGTACACATTTATATATTCCA [XGTACX_site6244]	11.6 ± 0.87
AATATATTTATATAGTGTACATTTTTTATATATGTA [XGTACX_site8142]	11.3 ± 0.78
TCTTTTGTTTAACCTACATGCAGAATATAAGTCTTC [TGCATGCA_site99]	10 ± 0.2
TATATTTGTGCGTGTACACATTTGAAAAAATATATA [CACACA_site5079]	11.6 ± 0.88
TTTTTTTTTTTAATATGTACGTAAAATAAGTTTAAA [XGTACX_site6495]	11.4 ± 0.95
GCCTATATGTTTAGTTGTACTCCTAATATTATTTGT [XGTACX_site6060]	11.7 ± 1.1
TTGTGTACATATTAAGTGCATATATATATATATATA	11.7 ± 1.2
TTCCATGTAGGACATGCATGCAGTTTTTAAAATATT [TGCATGCA_site481]	11 ± 0.69
GAAAATAGCTAAAATACACACAATTAAAAATTATTA [CACACA_site3506]	9.84 ± 0.16
ATACGAAGTACGTACACACACTTATATGTTACTAAA [CACACA_site7812]	11.7 ± 1
TATAATAATAATTATTGTACGATTAGGTTAATTCAT [XGTACX_site1984]	11.1 ± 0.7
ATATATATATATATATGTACATATTTGATTTTTCTT [XGTACX_site8171]	11.1 ± 0.79

Sequence	gcPBM binding intensity (ln)
ATATTAATATATGTGGCACACATGTGGAGTCCTATT [CACACA_site213]	10.7 ± 0.43
TAGTATAATATGAACACACACACACGCACAAAAAAA [CACACA_site7035]	10.4 ± 0.2
TTAATATAATAGAAGTGTACACACATATTTATGTGT [XGTACX_site6672]	11.5 ± 0.78
TTCCTTTGTCCTAACTGTACTCAAATTTATTAGTGG [XGTACX_site226]	11.8 ± 0.75
TATAATATTCCTTTTTAACACACATATGAACAAATA [CACACA_site7932]	10.1 ± 0.18
TATATTATTATGCATAGTACGTACTGTGATAAGAAT [XGTACX_site2956]	11.4 ± 0.8
TATACATATAAATTGTGTACACATATATATATATTT [XGTACX_site7875]	11.6 ± 0.92
AATACAATATAAAGGTGTACATATATATATATATAT [XGTACX_site68]	11.4 ± 0.9
AGAATTAAAATAATACGTACACACATGTATAATACA [XGTACX_site1878]	11.5 ± 0.82
AATTTTGAGATGTGGTGTACACAAAATTAGTTAGAC [XGTACX_site7033]	11.7 ± 0.98
AATGATTTTGATTAACGTACGTACAAATATATATAT [XGTACX_site6604]	11.5 ± 0.82
GTACAGATGTAGTATGCATGTAATTATATATAAATT [TGCATGCA_site292]	11.1 ± 0.47
TAAATTATATTATGCACACTTAAAAATATATTTAAC [CACACA_site3512]	10.07 ± 0.085
TTATTTTTTTTGTGTTGTACAATTTATTACTACTAA [XGTACX_site346]	11.3 ± 0.82
AATATATAAATTGACACACACATATATACATATATA [CACACA_site1213]	10.1 ± 0.11
TGTCTGTGCGGGTGTACACATTTCATATTACCCAAT [CACACA_site5593]	11.8 ± 0.98
TGCACAAAGTTATGCACACACCTAAAATTAATTTTT [CACACA_site7385]	10.05 ± 0.071
ACCATTTGTACTTACGCACACATAAAATATATATAT [CACACA_site1545]	11.5 ± 1
CACAAACAAAAACACACACACACACCGACAAAAATG [CACACA_site5362]	10.5 ± 0.38
ATAAATACATTAAAATGTACATAAAAATATTACTGG [XGTACX_site1484]	11.2 ± 0.67
CATATTTTGAACTTCACACATATATATATATATATA [CACACA_site4228]	10.3 ± 0.54
AATATATATAATAATTGTACAATACGTATGTTATAT [XGTACX_site8745]	11 ± 0.54
TATTTTAATTTTTGTTGTACGCAAATGTGAGGGCAT [XGTACX_site4663]	11.7 ± 1.2

Sequence	gcPBM binding intensity (ln)
TCTTTTTGTTCGTGTACACACATGAAATTTATAAAA [CACACA_site1619]	11.8 ± 1.1
AATTTTGTTAAAAGGACACACAATTCAATATATTAA [CACACA_site647]	11.1 ± 0.73
TGTTTTGTTTTTTGGGGTACATGTTTTGTATTATAT [XGTACX_site7997]	11.6 ± 0.78
ATTTTTTAAATGAGGCGTACACAAAAATATAATTAC [XGTACX_site7087]	11.7 ± 1.1
CGTTAAAGGGAATGTATACACACGTTTCTCTATGTT [CACACA_site1198]	10.2 ± 0.16
ATAAATAAGATACGTACACACATATACAAAATATAC [CACACA_site3661]	11.5 ± 0.95
CATTATTCATTTTGGATGCACTGACAGAAAAATGGT	10.4 ± 0.18
TATAAATTTTTATTTACATGCAGTTATTATTTCCAT [TGCATGCA_site41]	10 ± 0.18
TTTTGTGGAGGATGGTGTACGGTATTGTATTATTAC [XGTACX_site1942]	11.1 ± 0.64
ATAGCCAAAAATCATGCACACCTAAAAAAAAAAAAA [CACACA_site8826]	10.1 ± 0.6
AAAAAATATAAAACGAGTACATATATAATAAGCAAA [XGTACX_site1360]	11.4 ± 0.82
TATTTTAACATTAGGTGTACATACAAAAATAAAAAT [XGTACX_site8577]	11.6 ± 0.93
CCGCCATTGTACCATCCACACACATATATATATGTA [CACACA_site8866]	10.9 ± 0.45
AAATATATATTCAAAAGTACACAATTTGTTAATAAT [XGTACX_site8917]	11.4 ± 0.82
CGAATATATTCTAGACGTACTATATAATATATATAT [XGTACX_site4953]	11.1 ± 0.69
ATAAATAAAGGACACACACACACACTAGAAAAAAAA [CACACA_site5450]	11.2 ± 0.92
TATTTTGTTTTAAAAGTACACACTTTTAATTAGATT [CACACA_site1180]	11.5 ± 1
TTAATTTTATTTTTTTGTACACATAAATATTATAAA [XGTACX_site4680]	11.4 ± 0.91
GTATGTATATATGTATGTACTTATGTATCATTATTA [XGTACX_site2438]	11.2 ± 0.83
AAGATAAAATGATGCACACAAAAGGGTGTAATATAT [CACACA_site1706]	10.13 ± 0.049
AAACCAAAAATAACACGTACAAAAATAAAAAGTATA [XGTACX_site4261]	11.2 ± 0.74
